Records with an inconclusive call do not appear. Where a call stands in place of a potency, no number is given. Calls of active or inactive are those of the source. Calls follow the shape of the dose curve; as a rule, active = well fitted inhibition curve with a large enough effect; inconclusive = small, poorly fitted or top-dose-only effect; inactive = no such curve, though single readings can be large or run the other way.
Potency is read from the fitted curve at half-maximal effect.

Chain of Tumor susceptibility gene 101 protein (Homo sapiens) (Q99816 whole entry, looked up, the tested form may be a part): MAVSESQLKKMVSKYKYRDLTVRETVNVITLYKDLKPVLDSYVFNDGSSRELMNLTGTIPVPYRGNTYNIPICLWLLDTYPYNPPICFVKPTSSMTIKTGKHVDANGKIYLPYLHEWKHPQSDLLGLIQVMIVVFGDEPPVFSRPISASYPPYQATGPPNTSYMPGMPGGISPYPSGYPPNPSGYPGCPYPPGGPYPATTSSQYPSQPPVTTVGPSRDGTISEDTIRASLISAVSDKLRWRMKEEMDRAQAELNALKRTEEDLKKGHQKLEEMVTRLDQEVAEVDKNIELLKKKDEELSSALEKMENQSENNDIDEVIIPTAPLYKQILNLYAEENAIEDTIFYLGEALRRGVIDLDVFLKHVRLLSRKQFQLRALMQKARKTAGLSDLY

The assay deals with Tumor susceptibility gene 101 protein (Homo sapiens) (UniProt Q99816). The experiment in a line: qHTS Assay for Iinhibitors of HIV-1 Budding by Blocking the Interaction of PTAP/TSG101: Hit Validation in TR assay. Particulars: Tsg101 binding domain + Texas Red-labeled PTAP peptide, fluorescence polarization, 20 min; series mostly up to 57.5 µM. The method, boiled down:
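Fluorescence polarization: Tsg101 binding domain (10 uM final) with Texas Red-labelled PTAP peptide (50 nM final) in HEPES pH 7.5, 0.15 M NaCl, Tween 20, EDTA, TCEP; 20 min binding at room temperature after compound addition.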
On the technique in general: qHTS replaces the single test concentration by a dilution series.
On to `Cc1c(C(=O)N(C)c2cccc(C(F)(F)F)c2)sc2nc3n(c(=O)c12)CCCCC3`, for which the Potency entry is “inactive”.
`CSCC(C)N1CCC(n2nccc2NC(=O)CCCc2ccccc2)CC1` (centres undefined): the Potency entry is “inactive”.
The value for `O=C(C1=NN(c2ccccc2)C2C(=O)N(c3cccc(Cl)c3)C(=O)C12)c1ccccc1` (centres undefined) was 29.1 µM (active).
For the compound `CC(OC(=O)c1c2c(nc3ccccc13)/C(=C\c1ccc3c(c1)OCO3)CCC2)C(=O)Nc1ccc(S(N)(=O)=O)cc1` (centres undefined), the Potency result is “inactive”.
The value for `Cc1c2cc(O)c(=O)cc-2oc2cc(O)c(O)cc12` was “inactive”; that for `Cc1cc(C)n2nc3nc4c(cc3c2n1)CCCC4` was “inactive”.
The result for `O=c1oc2cc(O)ccc2cc1-c1nc2c(s1)CCc1ccccc1-2` reads “inactive”; that for `COc1ccc(-c2cc(C(F)(F)F)c3c(N)c(C(=O)NCCSC)sc3n2)cc1`, “inactive”.
The result for `COc1cccc(/C(O)=C/c2nc3ccc(C(=O)NCCc4ccc(Cl)cc4)cc3[nH]c2=O)c1` reads “inactive”.
Turning to `O=C1c2cccc3c(O)ccc(c23)C(=O)N1Cc1ccccc1`, the Potency result was “inactive”.
As for `CCOC(=O)c1cc2n(c1/N=C/N(C)C)-c1ccccc1C2=O`, the Potency entry was “inactive”.
The result for `S=C(NCc1ccccc1)Nc1cccc(Cl)c1` reads “inactive”.
The result for `CCN(CC)C1=CC2=CC(=C(C#N)C#N)CCC2CC1` (centres undefined) reads “inactive”.
Regarding `Cc1nc(Nc2ccc(S(=O)(=O)N3CCCCC3C)cc2)c2nnn(Cc3ccccc3)c2n1` (centres undefined), the Potency entry was “inactive”.
Regarding `CCc1ccc[n+](-c2[nH]c(=O)sc2/C=N/NC([S-])=Nc2ccccc2)c1`, the Potency result was “inactive”.
As to `CSC1=NSC2=NC(=O)/C(=C/c3coc4ccc(O)cc4c3=O)C(=N)N12`, the Potency entry was “inactive”.
The value for `CC1(C)CC(=O)C2=C(C1)OC(N)=C(C#N)[C@@H]2c1ccccc1[N+](=O)[O-]` was “inactive”; that for `CN(C)c1ccc(/C=C2\SC(=O)N(CC(O)Cn3c4ccccc4c4ccccc43)C2=O)cc1` (centres undefined) was “inactive”; that for `O=C(O)c1ccccc1C1=Nc2ccc(O)cc2Oc2cc(O)ccc21` was “inactive”.
The value for `COc1ccc(N=Nc2nc3cc(Br)c(Br)cc3n2C)c(OC)c1` was “inactive”; that for `O=c1oc2ccccc2cc1-c1nc(-c2cccs2)cs1` was “inactive”.
The value for `COc1ccccc1NC(=O)/C(C#N)=C/c1cc([N+](=O)[O-])ccc1N1CCCC1` was “inactive”.
In the case of `C=CCn1c(=O)[nH]c2nc3cc(N=CN(C)C)c(C)cc3nc2c1=O`, the Potency was 18.3 µM (active).
The result for `COc1cc2c(cc1OC)-c1cc3ccc4c(c3c[n+]1CC2)OCO4` reads “inactive”; that for `COCCCNC(=O)C(C#N)c1nc2ccccc2nc1N1CCCC1` (centres undefined), “inactive”.
The result for `Cc1ccc(N2C(=O)c3cccc4c(N5CCN(C)CC5)ccc(c34)C2=O)c2cccnc12` reads “inactive”; that for `c1ccc(-c2cnn3c(-c4ccccc4)c(-c4ccccc4)nc3n2)cc1`, “inactive”; that for `O=[N+]([O-])c1cc(Cl)cc(/C=N/NC(=S)Nc2ccc(S(=O)(=O)N3CCOCC3)cc2)c1O`, “inactive”.
The value for `Cc1cc(/C=C2\SC(=S)N(Cc3ccco3)C2=O)c(C)n1-c1cccnc1` was “inactive”; that for `O=c1[nH]c2c(s1)C=Nc1ccccc1N2` was “inactive”.
As for `O=C(NCc1cc(C(F)(F)F)ccc1Cl)c1cccc2c1C(=O)c1ccc(N3CCC(Cc4ccccc4)CC3)cc1S2(=O)=O`, the Potency result was “inactive”.
The value for `C(=N\NC1=Nc2cccc3cccc1c23)/c1ccccc1` was “inactive”.
The value for `CC(C)CCN1C(=O)c2cccc3c(N)ccc(c23)C1=O` was “inactive”; that for `CCc1ccccc1N=Cc1c(C)c(C#N)c2[nH]c3ccccc3n2c1=O` was “inactive”; that for `COc1ccc2ccccc2c1C(O)c1nccn1C` (centres undefined) was “inactive”.
As to `CN1CCc2c(sc(NC(=O)CSc3ccc(F)cc3)c2-c2nc3ccccc3s2)C1`, the Potency result was “inactive”.
The value for `CS(=O)(=O)Nc1nc2n(n1)C(c1ccccc1)C=C(c1ccc(Br)cc1)N2` (centres undefined) was “inactive”; that for `Cc1cc[n+](-c2[nH]c(=O)sc2/C=N/N=C(\[O-])c2ccccc2)cc1C` was “inactive”.
`Cc1ccc(Nc2ccc([N+](=O)[O-])ccc2=O)cc1`: the Potency entry was “inactive”.
